# FXIIa inh = human FXIIa protease inhibitors, primary screen, biochemical, single well; inhibition, % at 10 µM; actives 0.2% (n = 33,000); AID 701, 2007; purified human FXIIa, AMC substrate fluorescence, 2 h; Coagulation factor XII (Homo sapiens), P00748; in the data active means inhibition above about 30%;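 further: 0% = enzyme with vehicle only and 100% = no enzyme blank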
# FXIa single inh = human FXIa protease inhibitors, primary screen, biochemical, single compound per well; purified human FXIa, fluorogenic AMC substrate cleavage; inhibition, % at 10 µM; actives 0.3% (n = 33,000); Coagulation factor XI (Homo sapiens), P03951;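 active means inhibition above 40% in the primary screen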;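 further: 0% = enzyme without compound and 100% = blank wells lacking enzyme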
# * = called active by the depositor. Rows were chosen to be rich in hits. Some 0.33% of all compounds tested hit in one or more screens of this group.
SMILES,FXIIa inh,FXIa single inh
CCc1ccccc1NC(=O)Cn1nc(C(F)(F)F)c2c1CCC2,1,-3
O=C(CSc1ncn[nH]1)NCCOc1ccccc1,-1,-2
CCOc1ccc(C(=O)NCC2OCCc3ccccc32)cc1 (stereo unspecified),4,-3
O=C(Nc1ccc2nc(-c3ccccn3)[nH]c2c1)C1CCCCC1,3,0
CCc1ccc(NC(=O)Cn2nc(C(F)(F)F)c3c2CCC3)cc1,2,44*
COC(=O)CSc1snnc1-c1ccc(Cl)cc1Cl,12,-3
CCOC(=O)N1CCN(CC(=O)Nc2ccc(C)cc2)CC1,2,4
COC(=O)c1sc(NC(=O)CC(C)C)c(C(=O)OC)c1C,6,43*
Cc1cc(C(=O)COC(=O)C2=NNC(=O)CC2)c(C)n1-c1cccc(C(F)(F)F)c1,2,11
COc1ccc(C2N=C(c3ccccc3)C(C)(C)N2O)cc1 (stereo unspecified),13,-1
CCOc1ccc(S(=O)(=O)NCc2ccc(OC)cc2)c2cccnc12,9,62*
CCOC(=O)N1CCN(C/C(C)=C/c2ccccc2)CC1,31*,2
COC(=O)c1ccc(NC(=O)CN(Cc2ccc(Cl)cc2)S(C)(=O)=O)cc1,-4,-2
c1ccc(CCn2c(C3CC3)nc3ccccc32)cc1,2,-3
O=C(Oc1ccc2c3c(c(=O)oc2c1)CCC3)c1ccco1,54*,14
O=c1c(-c2ccco2)[n+]([O-])c2ccccc2n1OCc1ccccc1,12,-7
CC(C)CNS(=O)(=O)c1ccc2c(c1)OCCO2,6,10
Cc1ccc(C(=O)ONc2ccc(N=NC(=O)c3ccccc3O)cc2)cc1,15,43*
COC(=O)c1sc(NC(=O)CSc2nncs2)c(C(=O)OC)c1C,4,-7
O=C(c1csc2c1CCCC2)N1CCN(c2cccc(C(F)(F)F)c2)CC1,7,-12
Cc1ccc(-c2csc(N3CCC(NS(=O)(=O)c4ccc5c(c4)OCCO5)CC3)n2)cc1,-12,59*
COc1ccc(-c2noc(CCC(=O)N3CCN(c4cc(C)ccc4C)CC3)n2)cc1,4,0
C=CCOCC(O)CS(=O)(=O)Cc1ccc(Cl)cc1 (stereo unspecified),8,-6
Cc1sc(-c2ccncc2)nc1OC(=O)c1ccccc1,4,-1
